“And” between values parts separate entries of the source, which are not always exact repeats. Equal entries are not always repeated. In all, about 16,000 compounds went through this assay and about 5,100 (32%) were called active. Another 25% or so got no clear call; they are omitted. Some of the results follow. Unmarked numbers belong to inactive results. The call rests on the fitted dose curve; in most records, active means well fitted curve in the direction sought with a large enough effect; inconclusive means small, poorly fitted or top-dose-only effect, or effect the other way; inactive means no such curve, though single readings can be large or run the other way.
On the % scale 0 is the no-effect control and ±100 the full control effect.

The target in this assay is Cytochrome P450 3A4 (Homo sapiens) (UniProt P08684). Kind of assay: Cytochrome panel assay with activity outcomes. Conditions: recombinant CYP, pro-luciferin dealkylation, luminescence, p450-cyp3a4; series mostly up to 57.1 µM.
Chain of Cytochrome P450 3A4 (Homo sapiens) (P08684 whole entry, looked up): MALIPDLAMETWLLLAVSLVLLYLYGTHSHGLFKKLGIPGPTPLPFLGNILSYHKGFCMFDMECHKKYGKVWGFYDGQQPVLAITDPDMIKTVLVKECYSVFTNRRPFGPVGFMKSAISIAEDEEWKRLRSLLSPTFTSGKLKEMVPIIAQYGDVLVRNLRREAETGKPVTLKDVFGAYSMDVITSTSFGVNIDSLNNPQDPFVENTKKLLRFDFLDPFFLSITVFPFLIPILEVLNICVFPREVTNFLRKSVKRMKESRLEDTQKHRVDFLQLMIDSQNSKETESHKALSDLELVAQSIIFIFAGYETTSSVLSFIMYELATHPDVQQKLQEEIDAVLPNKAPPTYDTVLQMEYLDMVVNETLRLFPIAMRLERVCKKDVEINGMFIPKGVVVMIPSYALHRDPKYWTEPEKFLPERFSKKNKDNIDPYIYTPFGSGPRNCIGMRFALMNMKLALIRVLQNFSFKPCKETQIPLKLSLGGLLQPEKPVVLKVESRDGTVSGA
Consider `CCOC(=S)NC(=O)c1sc2ccccc2c1Cl`, for which the AC50 result is “inactive”. With `c1ccc(-c2nnn(CCN3CCCCC3)n2)cc1`, the activity, negative = inhibition was -9.98% [at 11.4 µM]. As to `Clc1ccc(-c2nnc(CCc3ccccc3)o2)c(Cl)c1`, the activity, negative = inhibition was 0.747% [at 2.29 µM]. Consider `CCCCOc1ccc(C(=O)N/C(=C\c2ccc(OC)cc2)C(=O)OCc2ccco2)cc1`, for which the AC50 is 3.98 µM (active).

Consider `CO[C@H]1COC(=O)[C@H](C)NC(=O)C/C=C\[C@@H](C)[C@H](OC)COC(=O)[C@@H](OCc2ccccc2)/C=C\[C@@H]1C`, for which the activity, negative = inhibition was -29.2% [at 11.4 µM]. As to `C[C@@H](NC(=O)/C(C#N)=C/c1ccc(O)c(O)c1)c1ccccc1`, the AC50 was 15.8 µM (active). Consider `O=C(C1CCN(S(=O)(=O)c2cccc3nsnc23)CC1)N1CCn2c1nc1ccccc12`, for which the AC50 was 14.1 µM (active). On to `COc1ccc2nc(SCC(=O)NN)cc(C)c2c1`, for which the AC50 is 2.82 µM (active).

Take `CCC(=O)NC(Nc1sc2c(c1C(=O)OC)CCCC2)(C(F)(F)F)C(F)(F)F`: the activity, negative = inhibition was -7.25% [at 2.29 µM]. For the compound `NC(N)=N/N=C\c1ccc(C2CCNCC2)cc1`, the activity, negative = inhibition was -4.2% [at 11.4 µM]. On to `COc1cccc(/C=N/n2c(=S)n(C)c3cc(C)c(C)cc32)c1OC`, for which the activity, negative = inhibition is -9.43% [at 2.29 µM]. `COc1ccc(CNc2ncncc2-c2cccc(C#N)c2)c(OC)c1`: the AC50 was 0.316 µM (active). On the same count and under the same terms, the entry for `c1ccc(-c2csc3ncn4cnnc4c23)cc1` is “inactive”; for `CCC(NC(=O)c1ccccc1NC(=O)c1ccco1)C(=O)NC1CCCCC1` (stereo not given) it is 6.31 µM (active).

Regarding `Cc1ccc(C)c(S(=O)(=O)NC(CC(C)C)C(=O)O)c1` (stereo not given), the AC50 entry is “inactive”. Regarding `NCCSSCCN`, the AC50 result is “inactive”. With `CCCc1ccc(C2C3=C(CC(C)(C)CC3=O)NC3=C2C(=O)c2ccccc23)cc1` (stereo not given), the AC50 was 2.82 µM (active). `COc1ccc(Cl)cc1NC(=O)CN1C(=O)CSC1=O`: the AC50 was 7.94 µM (active). With `CC(=O)N1CCC2(CC1)CCN(c1ccccn1)CC2`, the AC50 result was “inactive”. `COc1ccc2[nH]cc(CCNc3cc(-c4ccccc4C(F)(F)F)ncn3)c2c1`: the AC50 was 5.01 µM (active).

For `CN1CCC2(CC1)CCN(C(=O)c1cc(C(F)(F)F)cc(C(F)(F)F)c1)CC2`, the AC50 entry was “inactive”. For `COc1cccc(Nc2ncc3nc(C)c(=O)n(Cc4cccs4)c3n2)c1`, the AC50 was 3.98 µM (active). Consider `CCCCN1C2=NCCCN2c2ccccc21`, for which the activity, negative = inhibition was 7.3% [at 11.4 µM]. In the case of `CNc1ncncc1-c1ccccc1C`, the AC50 was 0.631 µM (active).

Consider `N=c1nc(N)nc(N)n1-c1ccc(S(N)(=O)=O)cc1`, for which the activity, negative = inhibition was -8.91% [at 11.4 µM]. In the case of `Cn1cccc1C(=O)N1CCC2(CC1)CCN(c1cccc(-c3ccccc3)c1)CC2`, the AC50 result is “inactive”. For `CN(C)CCNC(=S)Nc1cccc(Cl)c1`, the AC50 result was “inactive”.

With `C/C(=N\NC(=O)CSCc1ccc(Cl)cc1)c1ccc2c(c1)OCCO2`, the half-maximal activity concentration (AC50) was 14.1 µM (active).

Take `COc1ccc(CCNC(=O)c2ccc3c(=O)n(Cc4ccco4)c(=S)[nH]c3c2)cc1OC`: the AC50 was 0.631 µM (active). As to `CC[N+](CC)(CC(=O)Nc1c(C)cccc1C)Cc1ccccc1`, the AC50 result was “inactive”. The same measure, in the same setting: the figure for `COc1ccc(CNc2nc3ccccc3n2Cc2ccccc2)cc1OC` is 3.98 µM (active); for `Cc1cc(C)c(S(=O)(=O)N2CCN(c3ccc([N+](=O)[O-])c(NCc4ccco4)c3)CC2)c(C)c1` it is 7.08 µM (active). With `O=c1cnc2cnc(Oc3cccc(Cl)c3)nc2n1C1CC1`, the AC50 entry was “inactive”. `NC(N)=NNC(=O)C(=O)O`: the activity, negative = inhibition was -1.33% [at 11.4 µM]. Consider `C/C(CCN1CCCCc2nc(C)c(C)cc21)=N\O[C@@H](C)c1cn([C@H](CO)Cc2ccccc2)nn1`, for which the half-maximal activity concentration (AC50) was 3.98 µM (active) and 5.01 µM (active). For `O=C(N/N=C/c1ccc(Cl)cc1Cl)Nc1ccccc1`, the AC50 entry is “inactive”.

As to `CCCC[C@@H]1C[C@H]1C(NC(=O)c1cccs1)c1ccccc1C(F)(F)F` (stereo not given in full), the AC50 was 3.16 µM (active).

Take `Cc1ccc(SCCNC(=S)Nc2ccc(C)c(C)c2)cc1`: the AC50 is 6.31 µM (active). As for `CN(C)c1ncc2nc(-c3ccc(F)cc3)c(=O)n(C3CC3)c2n1`, the AC50 result was “inactive”. Consider `COc1cc(C(=O)NCc2cccc3ccccc23)cc(Cl)c1OC`, for which the AC50 was 10 µM (active). As to `CCOC(=O)CSC1=C(C#N)C(C)C2=C(CCCC2=O)N1` (stereo not given), the AC50 entry was “inactive”.

Regarding `Cc1cccc(OCCSCc2nc3ccccc3[nH]2)c1`, the AC50 was 7.08 µM (active). As for `COC(=O)Nc1nc2ccc(C(=O)c3cccs3)cc2[nH]1`, the AC50 result was “inactive”. Regarding `C=CCSc1nc(NC)c2sccc2n1`, the AC50 was 25.1 µM (active). Regarding `O=C(O)/C=C\C(=O)Nc1ccc2c(c1)C(=O)c1cc(F)ccc1-2`, the AC50 was 3.16 µM (active). With `C[C@@H](N)C(=O)O`, the AC50 result was “inactive”. For the compound `CCC(C)[C@H](NC(=O)Nc1ccc(Oc2ccccc2)cc1)C(=O)O` (stereo not given in full), the AC50 entry was “inactive”.

`N=c1nc(N2CCCCC2)cc(N)n1O`: the AC50 result was “inactive”. Regarding `Cc1cc(OC(=O)c2cc(F)c(F)cc2Cl)nc(C)n1`, the AC50 result was “inactive”. For the compound `O=C1NC(=O)C(c2ccccc2)(c2ccccc2)N1`, the AC50 entry was “inactive”. Turning to `Cc1ccc(C)c(NC(=O)Cn2nnc(C(=O)Nc3c(C)cccc3C)c2N)c1`, the AC50 was 12.6 µM (active). Turning to `COc1cccc(Cn2c(=O)cnc3cnc(OCc4ccccc4)nc32)c1`, the concentration at half-maximal activity (AC50) was 12.6 µM (active).

In the case of `CC(C)OCCCn1c(=S)[nH]c2ncccc2c1=O`, the AC50 entry was “inactive”.

Consider `Cc1c(-n2cc(C(=O)c3cc(Cl)ccc3O)cc(C#N)c2=O)c(=O)n(-c2ccccc2)n1C`, for which the AC50 entry is “inactive”. Same read-out and setting: the figure for `COc1ccc(S(=O)(=O)N(CC(=O)NCC2CCCO2)c2ccc(F)cc2)cc1OC` (stereo not given) is 8.91 µM (active); for `CCn1cnc2sc(C(=O)N3CCN(c4ccc(OC)cc4)CC3)c(C)c2c1=O` it is 12.6 µM (active). Take `Cc1ccc(S(=O)(=O)N2CCCC(C(=O)NCCCN3CCCCC3C)C2)cc1` (stereo not given): the AC50 is 14.1 µM (active). On the same count and under the same terms, the figure for `O=C(c1cccc(F)c1)N1CCC[C@@]2(CCN(C(c3ccccc3)c3ccccc3)C2)C1` is 3.98 µM (active); for `CCOC(=O)c1cnc2cc(-c3ccc(C(C)(C)C)cc3)nn2c1N` it is “inactive”. Turning to `Cc1ccc(C(=O)NC(=S)NCC2CCCO2)cc1` (stereo not given), the activity, negative = inhibition was -7.78% [at 2.29 µM].

The values are drawn from PubChem BioAssay AID1851 (National Center for Advancing Translational Sciences (NCATS), 2009).
